KAT2A inh – qHTS Assay for Inhibitors of GCN5L2; GCN5L2 HAT assay, ThioGlo1 CoA-SH fluorescence; Potency, µM (highest dose often 58.9 µM), without a hit: at the highest dose activity change, negative = inhibition, usual class: inhibitors; hit rate 0.21% among 390,000
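Titration-based screen in which CoA formation is detected via maleimide probe ThioGlo1 (50uM) turning fluorescent on thiol reaction; substrates H3(1-25) 75uM and acetyl-CoA 70uM, GCN5L2 20nM, 20 min incubation at room temperature.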
TDP1 inh – qHTS Assay for Inhibitors of Tyrosyl-DNA Phosphodiesterase (TDP1). Tyrosyl-DNA phosphodiesterase 1 (Homo sapiens), Q9NUW8. recombinant TDP1, AlphaScreen DNA substrate cleavage. Potency, µM (doses to about 130 µM), for the others: at the highest dose activity change, negative = inhibition, hits mostly inhibitors. hit rate 0.28% among 350,000; further: nearly all actives have a fitted effect of over 40% in size
Target sequence (Q9NUW8 whole entry, looked up): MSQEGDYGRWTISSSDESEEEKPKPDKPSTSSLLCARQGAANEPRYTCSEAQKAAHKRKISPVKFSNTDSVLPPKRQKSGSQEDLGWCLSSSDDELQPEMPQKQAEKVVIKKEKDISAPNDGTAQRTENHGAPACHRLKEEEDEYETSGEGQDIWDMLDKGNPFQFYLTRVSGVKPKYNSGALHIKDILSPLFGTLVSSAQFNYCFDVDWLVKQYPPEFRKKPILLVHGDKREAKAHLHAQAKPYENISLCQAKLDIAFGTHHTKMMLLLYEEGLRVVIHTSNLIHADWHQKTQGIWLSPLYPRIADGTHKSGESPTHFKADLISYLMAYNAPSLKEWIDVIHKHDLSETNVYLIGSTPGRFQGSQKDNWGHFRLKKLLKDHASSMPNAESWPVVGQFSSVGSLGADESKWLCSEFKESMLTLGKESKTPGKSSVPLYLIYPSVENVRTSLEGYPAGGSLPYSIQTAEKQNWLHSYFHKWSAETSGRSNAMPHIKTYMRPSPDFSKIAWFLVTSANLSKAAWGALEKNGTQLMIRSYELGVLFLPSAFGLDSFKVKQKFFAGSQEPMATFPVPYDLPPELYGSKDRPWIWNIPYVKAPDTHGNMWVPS
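Tdp1 1 nM final; 15 min RT w/ cpd; substrate 15 nM, 5 min; beads 10 ug/ml, 10 min; AlphaScreen read. Neg ctrl: no enzyme.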
VDR inh – Inhibitors of the vitamin D receptor (VDR): qHTS. Potency, µM, without a hit: max response, negative = inhibition, usual class: inhibitors. AID 504847, 2011. VDR-SRC2-3 peptide fluorescence polarization, 2 h. hit rate 0.93% among 400,000
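Fluorescence polarization assay of small-molecule disruption of VDR binding to coregulator peptide SRC2-3. Compounds and controls pin-transferred, then read after 2 h incubation at ambient room temperature.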
PLK1 PBD block – qHTS for Inhibitors of PLK1-PDB (polo-like kinase 1 - polo-box domain): Primary Screen | Plk1 PBD binding of FITC phosphopeptide, fluorescence polarization | Potency, µM, inactives show max response, negative = inhibition, hits mostly inhibitors | hit rate 2.8% among 360,000 | AID 720504, 2013 | Serine/threonine-protein kinase PLK1 (Homo sapiens), P53350; further: series mostly up to about 57 µM; nearly all actives have a fitted effect of over 65% in size
DT40 TDP1 no CPT – qHTS for Inhibitors of human tyrosyl-DNA phosphodiesterase 1 (TDP1): qHTS in cells in absence of CPT; Potency, µM (titrated, usually from 46.2 µM), inactives show at the highest dose activity change, negative = growth inhibition, hits mostly inhibitors; hit rate 15% among 420,000; DT40 Tdp1-/- hTDP1 cells, no CPT, ATP luminescence, 48 h; further: nearly all actives have a fitted effect of over 55% in size
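Luminescent ATP content (CellTiter-Glo) served as the growth readout. Knockout chicken DT40 cells expressing human TDP1 were exposed to compounds without camptothecin for a minimum 48 hr at 37 °C.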
DT40 TDP1 CPT – qHTS for Inhibitors of human tyrosyl-DNA phosphodiesterase 1 (TDP1): qHTS in cells in presence of CPT. chicken DT40 Tdp1-/-;hTDP1 cells + 20 nM CPT, ATP luminescence, 48 h. hit rate 12% among 420,000. Potency, µM (titrated, usually from 46.2 µM), inactives show at the highest dose activity change, negative = growth inhibition, actives largely listed as inhibitors; further: nearly all actives have a fitted effect of over 55% in size
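Cell growth measured by CellTiter-Glo luminescence after a minimum 48 h, 37 C compound exposure with 20 nM CPT in Tdp1-knockout DT40 cells stably expressing hTDP1, seeded 400/well; qHTS titration format.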
* hit, by the source's call; ? = inconclusive; . = not tested or not shown; [ ] = another dose, or the depositor's remark. Compounds with a hit are over-represented: about 18% of the library has one in this group of screens. The call rests on the fitted dose curve; in most records, active means well fitted curve in the direction sought with a large enough effect; inconclusive means small, poorly fitted or top-dose-only effect, or another doubt; inactive means no such curve, though single readings can be large; an effect the other way counts as inactive or inconclusive. On the % scale 0 is the no-effect control and ±100 the full control effect; potency means the concentration at half of the fitted maximal effect.

SMILES	KAT2A inh	TDP1 inh	VDR inh	PLK1 PBD block	DT40 TDP1 no CPT	DT40 TDP1 CPT
COc1cccc(NC(=O)CSc2nc(=O)n(Cc3ccncc3)c3c2CCC3)c1	-4%	0%	5%	.	-10%	6%
COc1ccc(N(CC(=O)NC2CC3CCC2C3)S(=O)(=O)c2ccc(C)cc2)cc1Cl (stereo not given)	.	.	.	1%	23µM*	?
Cn1nnc(NC(=S)NC(=O)c2cccc3c(Cl)cccc23)n1	-2%	5%	20%	-23%	12%	-4%
COc1ccc(/C=N/N2C(=O)CN(C(=O)c3ccccc3)C2c2ccc(OC)cc2)cc1 (stereo not given)	-7%	.	?	3%	?	-25%
CCCn1cnnc1CNC(=O)C1CCC(=O)N(CCc2cccc(F)c2)C1 (stereo not given)	1%	4%	1%	-3%	24%	-2%
N[C@@H](Cc1ccc(O)cc1)c1nnc([C@H](CO)NC(=O)C2CCNCC2)o1	-10%	5%	3%	-9%	-5%	-1%
COc1ccc2c(CCNC(=O)c3ccc([N+](=O)[O-])cc3)c[nH]c2c1	-7%	3%	7%	-11%	?	-21%
CC1CN(S(=O)(=O)c2ccc(Cl)c(S(=O)(=O)N3CC(C)OC(C)C3)c2)CC(C)O1 (stereo not given)	0%	2%	-2%	-4%	15µM*	?
CCOC(=O)C1CCN(C(=O)c2oc3ccc(S(=O)(=O)N4CC(C)CC(C)C4)cc3c2C)CC1 (stereo not given)	-7%	0%	19%	-7%	16µM*	18µM*
COc1ccc(CN2C(=O)C(Cc3ccccc3)Nc3ncnc(N4CCN(c5ccccc5)CC4)c32)cc1 (stereo not given)	-13%	2%	11%	-5%	?	?
Cc1nc(C)c(C(=O)Nc2ccc(Oc3ccccc3)cc2)o1	-1%	5%	-5%	-19%	15µM*	?
O=C(O)c1ccc(Nc2nc(-c3ccccc3)nc3ccccc23)cc1	-7%	.	79µM*	19µM*	21µM*	23µM*
COc1ccc(Br)cc1S(=O)(=O)Nc1cc(-c2cn3ccccc3n2)ccc1C	-2%	5%	-5%	.	13µM*	?
Cc1oc(-c2ccccc2Cl)nc1CS(=O)CC(=O)NCCCN1CC(C)CC(C)C1 (stereo not given)	0%	0%	-15%	-8%	22%	-17%
O=C1C(Cc2ccc(F)cc2)SC(=Nc2ccccc2)N1c1ccccc1 (stereo not given)	-2%	3%	-3%	3%	23µM*	?
CC1=C(C(=O)OCc2ccc3c(c2)OCO3)C(c2ccc(F)cc2)NC(=O)N1 (stereo not given)	-8%	5%	-4%	0%	4.1µM*	4.1µM*
OC(CNc1ccccc1)Cn1ccc2ccccc21 (stereo not given)	-3%	5%	-7%	-3%	2%	?
CC[C@]12c3[nH]c4ccccc4c3CCN1C(=O)C(CC(=O)NCCCN(C)C)C[C@@H]2C(=O)N1CCN(C(=O)C2CC2)CC1 (stereo not given in full)	-2%	1%	4%	-14%	1%	-8%
COc1cccc2c1OC[C@@H](CO)[C@H]2N(C)C(=O)Nc1ccc(Cl)cc1Cl	-1%	2%	-14%	-5%	10µM*	13µM*
COc1ccc2c(CC(=O)Nc3ccc(OC)c(S(=O)(=O)N4CCOCC4)c3)coc2c1	-6%	5%	-11%	-5%	?	-13%
Cc1ccc(CC(=O)Nc2ccncc2)cc1	3%	-2%	-17%	-9%	4.6µM*	5.8µM*
COc1ccc(-c2nc3c(c(SCC(=O)Nc4cccc(O)c4)n2)Cc2c(CO)cnc(C)c2O3)cc1	-22%	-10%	-17%	-24%	18µM*	?
CC1=NN(c2ccccc2)C(=O)/C1=C/c1ccc(-c2ccc(C)c(C(=O)O)c2)o1	.	.	?	4.7µM*	?	3%
CC(C)CC1C(=O)N(Cc2cn(CCC3OCCCO3)nn2)CCS(=O)(=O)N1Cc1ccc(-c2ccc(Cl)c(Cl)c2)cc1 (stereo not given)	.	.	.	-1%	16µM*	15µM*
COc1ccc(CCNC(=O)c2cc3ccc(Cl)cc3nc2N)cc1	.	.	.	-7%	5.8µM*	?
SMILES	KAT2A inh	TDP1 inh	VDR inh	PLK1 PBD block	DT40 TDP1 no CPT	DT40 TDP1 CPT
O=C(Nc1ccc(Cl)c([N+](=O)[O-])c1)ONC1=NCCCCC1	-3%	2%	-8%	27µM*	13µM*	?
O=S(=O)(c1ccccc1)N1N=C(c2ccc(Br)cc2)CC1c1ccco1 (stereo not given)	-1%	2%	?	3µM*	16µM*	16µM*
CCOc1ccc(C(C)NC(=S)NC2CCCCC2)cc1OCC (stereo not given)	1%	5%	-11%	1%	?	?
Cn1c(=O)c2c(nc(OCc3cccnc3)n2Cc2c(F)cccc2Cl)n(C)c1=O	-3%	5%	-2%	2%	?	?
Cc1ccc(S(=O)(=O)c2c(C)cc(C)[nH]c2=O)cc1	-13%	.	10%	-7%	7%	-7%
COc1cc(NC(=O)c2c(OC)cccc2OC)ccc1NC(=O)c1cc2ccccc2o1	-18%	.	10%	-12%	?	10µM*
Cc1ccc(N(Cc2ccccc2)C(=O)Cc2ccc(S(=O)(=O)N3CCOCC3)s2)cc1	-5%	-2%	8%	-6%	?	?
Cc1ccc(Cl)cc1N1CCN(C(=O)Cc2csc(Nc3nc(=S)[nH]c4ccccc34)n2)CC1	-1%	8%	4%	-4%	15µM*	13µM*
COc1ccc(C)cc1NC(=O)COCc1cc(-c2ccc(F)cc2)on1	-5%	1%	-7%	.	?	?
O=C(CN(C(=O)CSc1nnc(COc2ccccc2)o1)c1ccc(F)cc1)NC1CCCC1	-9%	-2%	2%	-2%	?	?
CCOc1ccc(C(=O)NCc2nnnn2-c2ccc(C)c(C)c2)cc1OCC	-10%	3%	8%	.	-23%	-24%
Cc1cccc(NC(=O)N2CCN(Cc3ccc4c(c3)OCO4)CC2)c1C	-14%	4%	-2%	-8%	-12%	-4%
COc1ccc(N2Cc3cccc(C(=O)Nc4ccc(C(C)C)cc4)c3C2=O)cc1	?	?	7%	.	-20%	-19%
Cc1ccc(O)c(C(=O)C=Cc2ccccc2)c1	.	.	?	-9%	21µM*	?
COc1ccc(/C=N/NC(=O)c2cccnc2)c2ccccc12	-7%	.	-13%	-5%	-26%	1%
COc1cc(O)c(C(=O)CC(=O)c2ccncc2)c(OC)c1	.	.	-1%	-2%	-4%	-13%
Cc1ccc(/C=C/C(=O)N2CCN(Cc3ccccc3)CC2)o1	-5%	8%	-8%	-16%	?	?

Source: PubChem (National Center for Advancing Translational Sciences (NCATS))
